This is a sample that favours compounds with a hit; in the whole collection about 10% have one here.
GPT2 inhibitor = Primary qHTS assay for inhibitors of Glutamate pyruvate transaminase 2 (GPT2); Potency, µM (highest dose often 57.7 µM), without a hit: at the highest dose activity change, negative = inhibition, most hits filed as inhibitors; Recombinant GPT2, coupled pyruvate oxidase/HRP Amplex Red fluorescence; AID 1671188, 2021; Alanine aminotransferase 2 (Homo sapiens), Q8TD30; 100,000 compounds, 0.25% hits; also: nearly all actives have a fitted effect of over 60% in size
Target sequence (Q8TD30 whole entry, looked up): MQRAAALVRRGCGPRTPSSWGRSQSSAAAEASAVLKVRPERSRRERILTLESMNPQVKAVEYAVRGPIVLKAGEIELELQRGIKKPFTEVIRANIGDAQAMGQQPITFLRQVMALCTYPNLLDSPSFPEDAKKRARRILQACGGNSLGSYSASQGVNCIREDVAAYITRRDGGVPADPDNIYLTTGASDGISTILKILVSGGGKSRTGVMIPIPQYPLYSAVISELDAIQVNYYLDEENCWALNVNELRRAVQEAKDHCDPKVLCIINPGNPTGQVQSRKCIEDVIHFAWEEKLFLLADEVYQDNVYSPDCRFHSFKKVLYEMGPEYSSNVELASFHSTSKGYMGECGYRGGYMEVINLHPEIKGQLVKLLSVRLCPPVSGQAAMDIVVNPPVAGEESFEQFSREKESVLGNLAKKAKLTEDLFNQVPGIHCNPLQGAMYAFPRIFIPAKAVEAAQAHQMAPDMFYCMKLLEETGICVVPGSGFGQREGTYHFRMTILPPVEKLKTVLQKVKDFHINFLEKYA
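GPT2 10ng/uL, a-KG 250uM, L-Ala 2mM, HEPES pH7.5 + 0.0001% Tween; 30 min RT. Then Amplex mix (PO/HRP/ThPP), 30 min RT dark, fluorescence. AOA 50uM used as positive control.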
NIH3T3 tox = Cytotoxic Profiling in NIH 3T3 Cell Line of Diverse Libraries Using Quantitative High-Throughput Screening. Potency, µM (doses to about 96.7 µM), for the others: at the highest dose activity change, negative = cytotoxicity, hits mostly inhibitors. 94,000 compounds, 4.3% hits. NIH 3T3 viability, CellTiter-Glo ATP luminescence, 48-72 h. AID 1345082, 2018; also: nearly all actives have a fitted effect of over 55% in size
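NIH 3T3 cells at 400 cells/well received 23 nL of compound by pintool and were incubated 48 or 72 h at 37 °C. Viability was read as ATP-coupled CellTiter-Glo luminescence.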
Luciferase inh = Firefly luciferase inhibition profiling of diverse chemical library using quantitative high-throughput screening | Luciferin 4-monooxygenase (Photinus pyralis), P08659 | Potency, µM (series often up to 115 µM), actives largely listed as inhibitors | purified P. pyralis luciferase, luminescence, biochemical | 76,000 compounds, 2.5% hits | AID 1347043, 2019; also: nearly all actives have a fitted effect of over 65% in size
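Luminescence read by CCD imager after adding enzyme (10nM final) to wells holding compound, titrated in qHTS. Substrates 10uM each D-luciferin and ATP; buffer 50mM Tris acetate pH 7.5, 10mM Mg acetate, Tween-20, BSA.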
hNpr1 antagonist = Natriuretic polypeptide receptor (hNpr1) antagonism - Primary qHTS; HEK293 hNpr1 GloSensor cGMP, ANP-stimulated luminescence; Potency, µM (doses to about 46.3 µM), for inactives: at the highest dose activity change, negative = inhibition, usual class: inhibitors; 76,000 compounds, 1.6% hits; calls by dose curve; also: nearly all actives have a fitted effect of over 60% in size
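Compound pre-incubated 30 min at room temperature on GloSensor-loaded HEK293 cells stably carrying hNpr1 and the pGS-40F cGMP biosensor. Stimulation uses hNppA at 0.1 nM final; luminescence is taken at baseline and 20 min post-agonist.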
HEK293 tox = Cytotoxic Profiling in HEK 293 Cell Line of Diverse Libraries Using Quantitative High-Throughput Screening; HEK 293 viability, ATP luminescence (CellTiter-Glo), 48-72 h; Potency, µM (doses to about 115 µM), without a hit: at the highest dose activity change, negative = cytotoxicity, hits mostly inhibitors; 94,000 compounds, 6.6% hits; AID 1345083, 2018; also: nearly all actives have a fitted effect of over 60% in size
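qHTS cytotoxicity; HEK 293, 250 cells/well; compound pinned; 48 or 72 hr, 37 degree Celsius, 5% CO2, 95% humidity; CellTiter-Glo, 10 min RT; luminescence (ATP).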
Active calls of the source: *; i = inactive; ? = inconclusive; . = no result shown; ! = repeats disagree; [ ] = dose if it differs, or a comment. Unless noted, calls follow the shape of the dose curve; as a rule, active = well fitted curve in the direction sought with a large enough effect; inconclusive = small, poorly fitted or top-dose-only effect, or another doubt; inactive = no such curve, though single readings can be large; an effect the other way counts as inactive or inconclusive. % is scaled to controls: 0 for no effect and ±100 for the full control effect; potency is read from the fitted curve at half-maximal effect.

SMILES | GPT2 inhibitor | NIH3T3 tox | Luciferase inh | hNpr1 antagonist | HEK293 tox
Cc1cccc(NC(=O)N2CCC(Oc3ccc(-c4noc(C)n4)cc3)C2)c1 (centres undefined) | i | -28% | ? | -21% | ?
COc1ccc(-c2cnc(Nc3ccc(CN4CCN(C)CC4)cc3)c3c2CCO3)cn1 | i | 28µM* | ? | -15%[70.6 µM] | ?
CCN1CCN(CCNC(=O)c2cc(-c3ccc(Cl)cc3)cn2CC)CC1 | -4% | 20µM* | i | -2% | 28µM*
O=C(c1cccc(O)c1)N1CC(CNc2ccccc2)C2(C1)CN(c1ccccc1)C2 (centres undefined) | -12%[88.5 µM] | 50µM* | i | -8%[70.6 µM] | 63µM*
Cn1ncc2c(C(=O)NC3CC3)cc(-c3ccc(Cl)nc3)nc21 | -3%[88.5 µM] | ? | . | . | ?
CC(=O)N1CCC(O)(c2csc(CN3CCN(C)CC3)n2)CC1 | -9%[88.5 µM] | -3%[174 µM] | i | 0%[70.6 µM] | -15%[172 µM]
O=C(Cc1ccsc1)N1CC(Oc2ccccc2-c2nc(-c3ccccc3)no2)C1 | i | 35µM* | ? | -1% | ?
CC(C)c1nccn1CCCNC(=O)c1ccc(N2CCCCCC2)nc1 | 0% | ? | i | -11% | 79µM*
Cc1ccc(-c2nnc3ccc(NCCc4ccccc4)nn23)nc1 | -12%[88.5 µM] | 45µM* | i | -7%[70.6 µM] | 56µM*
COc1ccccc1N1CCCc2ncc(C(=O)Nc3cccnc3)cc21 | ? | ? | i | -19%[70.6 µM] | 100µM*
COc1ccccc1CNC(=O)[C@@H]1Cc2cn(C)c3cccc(c23)[C@H](CC(C)C)N1 | ? | 50µM* | i | -20%[70.6 µM] | 45µM*
O=c1[nH]c([C@@H]2CCCN2)nc2c1oc1ccc(Cl)cc12 | i | . | . | . | .
COc1ccc(OCc2nc(C3CN(C(=O)CCCc4ccccc4)C3)no2)cc1 | i | ? | i | ? | ?
O=C(N[C@H]1C[C@H]2C(=O)Nc3cc(Cl)ccc3C(=O)N2C1)c1ccccc1 | -28%[88.5 µM] | -1%[174 µM] | i | 3%[70.6 µM] | -9%[172 µM]
CC(C)[C@@H]1CN(C(=O)c2cc(N3CCCCC3)ccc2Cl)C[C@H]1N(C)C | -21% | ? | i | 0% | 40µM*
Cc1cccc(-c2cccc(CN3CCC(NC(=O)c4ccccc4F)CC3)c2)c1 | 1% | 40µM* | . | . | ?
Cc1noc(-c2cn(C3CCCN(C(=O)c4cccc5[nH]ccc45)C3)nn2)n1 (centres undefined) | i | -32% | ? | -15% | ?
COc1ccccc1Nc1ccnc(N2CCC[C@H]2C(=O)N2CCC(Cc3ccccc3)CC2)n1 | -8% | ? | . | . | 40µM*
COC(=O)c1cccc2nc([C@H]3CCN(Cc4ccccc4C)C3)oc12 | 5%[88.5 µM] | ? | i | 4%[70.6 µM] | 89µM*
CCN1CCN(Cc2ccc(NC(=O)Nc3ccc(Oc4cc(NC)ncn4)cc3)cc2C(F)(F)F)CC1 | i | . | . | . | .
Cc1cc(Cl)ccc1NC(=O)N1C[C@H](c2nc(-c3cccnc3)no2)[C@@H](C)C1 | -11% | -25% | i | -21% | 45µM*
Cc1ccc(C(=O)NC2CCN(c3ccnc4ccnn34)C2)cc1 (centres undefined) | 1%[88.5 µM] | ? | . | . | 63µM*
CN1C(=O)CS(=O)C12CCN(C(=O)Cc1cccc(F)c1)CC2 (centres undefined) | -14% | i | i | 2% | i
CN(C)c1ccc(NC(=O)c2cc(-c3ccc(C(F)(F)F)cc3)nc3c2cnn3C)cc1 | . | -31% | . | . | -3%
CN(C(=O)c1ccccc1Cl)C1CCCc2ccccc21 (centres undefined) | i | -24%[138 µM] | i | -1%[70.6 µM] | ?
SMILES | GPT2 inhibitor | NIH3T3 tox | Luciferase inh | hNpr1 antagonist | HEK293 tox
COc1ccc(CC(=O)NC2CCCc3c2[nH]c2ccccc32)cc1OC (centres undefined) | i | ? | i | ? | 35µM*
Cc1cccc(C(=O)N2CCC(Cc3nc(-c4cnccn4)no3)CC2)c1 | i | -40% | i | -9% | -16%
CC(=O)N[C@H]1CO[C@H]2[C@@H]1OC[C@@H]2Nc1nccc(-c2cccc(F)c2)n1 | 4%[88.5 µM] | -28%[174 µM] | i | ? | ?
Cc1nn(-c2ccc(C(F)(F)F)cc2)c(C)c1[C@@H]1C=C[C@@H](NC(=O)Nc2ccccc2)C1 | i | 32µM* | 13µM* | ? | 50µM*
CN1CCOc2c(C(=O)NCCc3ccccc3)cc(N3CCOCC3)cc21 | ? | -26%[138 µM] | i | 0%[70.6 µM] | ?
CN(c1ccccc1)c1ccc2nnc(-c3cc(C(=O)NCc4cccnc4)ccn3)n2n1 | 3%[88.5 µM] | 25µM* | i | -1%[70.6 µM] | 100µM*
CN(C)C(=O)c1cc2c(s1)CCC(C(=O)Nc1ccc(F)c(Cl)c1)C2 (centres undefined) | i | ? | i | -21% | ?
O=C(O)C(Cc1ccco1)n1cc(-c2nccs2)nn1 (centres undefined) | -2% | 2% | i | 5% | 0%
Cc1noc(C)c1-c1cc2cc(CO)oc2c(N2CCN(c3ccccn3)CC2)n1 | 2%[88.5 µM] | ? | i | -15%[70.6 µM] | 71µM*
O=C(c1nnc(COc2cc(F)cc(F)c2)n1-c1ccccc1)N1CCC[C@@H]1c1nc2ccccc2[nH]1 | 0% | 32µM* | i | 0% | ?
Cc1ccc(NC(=O)c2ccc3oc(-c4ccncc4)nc3c2)cc1 | -4%[88.5 µM] | -14%[138 µM] | . | . | ?
CCCN1CCc2nc(C(=O)Nc3nc(C)cs3)oc2CC1 | -3%[88.5 µM] | -23%[138 µM] | 20µM* | -2%[70.6 µM] | ?
COC(=O)c1ccc2nc(C[C@@H]3C[C@@H](C(C)C)[C@H](CNC(=O)CCC(=O)O)C=C3C)[nH]c2c1 | 4% | -9% | i | -2% | -13%

From PubChem
